Assay [1] can be described thus: Her2 expression decrease, cell viability multiplex – SKBR3 breast tumor cells, AlphaScreen, ATP viability, primary screen (AID 461;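 active = Her2 level under about 52% in both replicate screens, with viability over 70% of control, limit read from the data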;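 as to Her2 level: lower value means less Her2 protein in the cells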;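 as to viability: percent of carrier control wells set as 100% viability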). To be noted: SKBR3 Her2 protein level, 18-24 h, measured here: SKBR3 viability, ATP luminescence, at 10 µM. On the technique in general: Bead proximity is the source of the signal in Alpha formats.
The target in assay [2] is Receptor tyrosine-protein kinase erbB-2 (Homo sapiens) (UniProt P04626). The assay is described as above. Conditions: 18-24 h, at 10 µM, stronger effect = lower value.
Assay [3] in a line: reduced viability of SK-BR-3 breast cancer cells – cell-based, 24 h, human, pilot screen (AID 572).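 Also: compound exposure lasted between 18 and 24 h rather than exactly 24 h; 100% = carrier-treated control wells.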 Conditions: SK-BR-3 viability, CellTiter-Glo luminescence, at 10 µM, stronger effect = lower value.
Assay [4] in a line: HUVEC growth inhibition – cell-based, human, primary screen (AID 575;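 active = viability at or below 30% in both replicate assays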;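 also: 100% = median of untreated cell wells with 0.1% DMSO on each plate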). Conditions: HUVEC proliferation, CellTiter-Glo luminescence, 72 h; at 10 µM; stronger effect = lower value. A general note: ATP-based viability assays read luminescence as a measure of living cells.
A short description of assay [5]: H69AR cell proliferation blockers – human, duplicate replicates, primary screen (AID 580;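 active = viability at or under a set limit in both replicates, limit being median viability minus 3 SD, cut at about 48% in these data, passing the limit was not always enough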;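 also: 100% = mean luminescence of untreated wells and 0% = no signal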). Conditions: H69AR lung tumor cells viability, ATP luminescence, 72 h; at 10 µM; stronger effect = lower value.
Assay [6] can be described thus: MRP1 drug-resistance reversers in H69AR cells – cell-based, doxorubicin co-treatment, pilot screen (AID 601;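 active = viability loss from added drug above about 55%, and viability with drug at most 40%, in both replicates, limit read from the data, passing the limit was not always enough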). Conditions: CellTiter-Glo, 72 h, at 10 µM; for differential viability (reversal): stronger effect = higher value.
Assay [7] in a line: yeast transport mutant growth inhibition pilot in 384-well plates, post-Golgi transport modulator project (AID 636; in the data active = inhibition above about 31%). To be noted: absorbance 615 nm, about 18 h, stronger effect = higher value.
Assay [8] is described as follows: growth suppression of yeast trafficking mutant, preliminary HTS, modulators of trafficking downstream of Golgi apparatus project, 1536-format plate, OD 615 nm (AID 637; in the data active = inhibition above about 30%). To be noted: yeast transport mutant growth, absorbance 615 nm, 18 h; stronger effect = higher value.
The nature of assay [9]: S. cerevisiae growth inhibition in permissive medium (OD615), pilot counter-assay for S. cerevisiae lifespan shortening project, permissive growth control (AID 705;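 active = growth inhibition above 25% in both replicates, a cutoff set 3 SD above the mean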). To be noted: OD615, 24 h, at 10 µM, stronger effect = higher value.
Assay [10] can be described thus: S. cerevisiae growth inhibition in restrictive medium, OD615, pilot screen, restrictive growth control, yeast lifespan reduction project (AID 706;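 active = growth inhibition above a set limit, 3 SD over mean compound inhibition, in both replicates, cut at about 43% in these data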;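 also: modified DeaD lifespan yeast strain shifted to restrictive glucose medium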). To be noted: OD615, 48 h, at 10 µM, stronger effect = higher value.
Assay [11] is described as follows: doxorubicin toxicity protection in MRP-1 cells – H69AR cells, CellTiter-Glo, duplicate, MRP-1 activator project, pilot screen (AID 807;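 active = viability increase at or above a cutoff of the median across tested compounds plus 3 SD, cut at about 8.5% in these data, passing the limit was not always enough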;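 also: compound pretreatment 18-22 h then 72 h combined with doxorubicin; 0% = doxorubicin alone and 100% = vehicle without doxorubicin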). To be noted: H69AR viability with doxorubicin, CellTiter-Glo luminescence; at 10 µM; stronger effect = higher value.
A short description of assay [12]: viability of HCT116 without oncogenic beta-catenin – human colon tumor cells, pilot screen (AID 823;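 active = cell viability at or below a set limit in both duplicate runs, the limit being the all-compound median minus 4 SD, cut at about 23% in these data, passing the limit was not always enough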;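 also: 0% = wells killed by 20 µM Hyamine and 100% = untreated DMSO cell wells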). Conditions: HCT116 beta-catenin knockout viability, CellTiter-Glo, 60 h; at 10 µM; stronger effect = lower value.
Assay [13] is described as follows: viability of PTEN-null HCT116 cells – cell-based, HCT116 clonal line, CellTiter-Glo, pilot screen (AID 824;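 active = viability at or below 27.92% in each of two runs, the all-compound median minus 4 SD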;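 also: 0% = 20 µM Hyamine control and 100% = vehicle cell control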). To be noted: HCT116 PTEN-deleted viability, 60 h, at 10 µM, stronger effect = lower value.
Assay [14] in a line: RAM pathway blockade in budding yeast – dse1pr::URA3 reporter, 5-FOA selection, pilot screen (AID 869;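 active = inhibition over a set limit, the all-compound mean plus 3 SD, in both replicate runs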;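 also: 0% = DMSO wells with no growth and 100% = 10 µM 1-NA-PP1 with full growth; RAM network block rescues cells from 5-FOA so hits raise OD615 growth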). Conditions: S. cerevisiae dse1pr::URA3 5-FOA growth, OD615, 2 d; at 10 µM; stronger effect = higher value; strain carries analog-sensitive mutant Cbk1 kinase.
The nature of assay [15]: RAM signaling pathway blockade in yeast – S. cerevisiae, Pdr1DBD-CYC8 efflux-inhibited sensitized strain, primary screen (AID 1298;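 active = RAM network inhibition above 8.4% in each of two replicates, 3 SD over the compound average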;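 also: 0% = DMSO untreated cells without growth and 100% = 10 µM 1-NA-PP1 full growth; higher means more yeast growth rescued from 5-FOA killing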). To be noted: S. cerevisiae cbk1-as DSE1-URA3 strain, 5-FOA growth OD615, 2 d; at 50 µM; stronger effect = higher value.
Setting [16] is: H69AR cells + 2 uM doxorubicin, measured here: viability with 2 uM doxorubicin, stronger effect = lower value.
The mark [17] stands for this setting: H69AR cells, compound alone cytotoxicity.

Inconclusive results are not listed. The source made the active and inactive calls.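 The calls were made as follows, unless noted: active = viability at or below 10% of carrier control in both of two separate runs; inconclusive = viability at or below 10% in only one of the two runs; inactive = the rest.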

Chain of Receptor tyrosine-protein kinase erbB-2 (Homo sapiens) (P04626 whole entry, looked up): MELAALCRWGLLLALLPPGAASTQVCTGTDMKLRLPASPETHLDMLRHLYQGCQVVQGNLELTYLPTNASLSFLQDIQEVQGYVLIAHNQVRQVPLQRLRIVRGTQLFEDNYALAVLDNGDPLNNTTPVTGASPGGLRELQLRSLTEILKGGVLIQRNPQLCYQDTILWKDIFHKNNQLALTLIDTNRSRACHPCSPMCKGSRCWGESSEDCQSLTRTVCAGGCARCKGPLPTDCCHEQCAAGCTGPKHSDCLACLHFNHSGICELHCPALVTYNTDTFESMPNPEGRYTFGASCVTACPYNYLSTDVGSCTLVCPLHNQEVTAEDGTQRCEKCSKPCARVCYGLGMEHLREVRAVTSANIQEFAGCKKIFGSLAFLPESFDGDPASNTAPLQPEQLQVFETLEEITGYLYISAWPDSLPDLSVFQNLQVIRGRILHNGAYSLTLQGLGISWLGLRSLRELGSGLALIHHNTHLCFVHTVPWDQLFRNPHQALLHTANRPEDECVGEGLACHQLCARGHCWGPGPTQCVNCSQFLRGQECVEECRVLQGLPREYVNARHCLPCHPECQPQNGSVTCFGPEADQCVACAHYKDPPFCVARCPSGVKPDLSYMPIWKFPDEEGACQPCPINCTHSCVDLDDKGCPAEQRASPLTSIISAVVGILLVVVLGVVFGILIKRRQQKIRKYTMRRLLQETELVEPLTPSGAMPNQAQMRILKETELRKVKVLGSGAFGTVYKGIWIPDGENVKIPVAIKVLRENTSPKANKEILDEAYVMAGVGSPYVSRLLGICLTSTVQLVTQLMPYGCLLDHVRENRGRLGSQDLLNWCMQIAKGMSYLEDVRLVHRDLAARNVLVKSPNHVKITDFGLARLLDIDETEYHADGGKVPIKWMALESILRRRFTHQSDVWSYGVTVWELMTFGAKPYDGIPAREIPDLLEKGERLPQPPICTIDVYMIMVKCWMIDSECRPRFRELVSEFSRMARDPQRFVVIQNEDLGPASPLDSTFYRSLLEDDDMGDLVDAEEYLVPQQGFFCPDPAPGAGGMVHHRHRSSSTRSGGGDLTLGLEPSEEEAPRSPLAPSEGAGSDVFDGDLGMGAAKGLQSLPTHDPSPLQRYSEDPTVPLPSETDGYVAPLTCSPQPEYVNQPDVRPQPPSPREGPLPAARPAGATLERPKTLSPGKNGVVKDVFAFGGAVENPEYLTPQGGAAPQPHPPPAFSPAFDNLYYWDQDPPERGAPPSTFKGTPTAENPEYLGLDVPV

One may read the viability as a read-out of living cells in per cent, often relative to untreated cells. As a reminder, the inhibition is the change of the read-out against control, counted positive when it falls. In the case of `CCN(CC)C(=O)Cn1ncc2c1-c1ccccc1OC2`, the viability is 84.5% in assay [1]; 84.5% (inactive) in assay [3]; 98.3% (inactive) in assay [4]; 100% (inactive) in assay [5]; 84.7% in [6] (setting [16]); 100% in assay [6] (setting [17]). In addition, the viability in assay [12] is 105% (inactive); in assay [13] it was 100% (inactive). Further, in assay [2], the Her2 level was 112% (inactive). In addition, the differential viability (reversal) in [6] (H69AR cells + 2 uM doxorubicin) was 15.7% (inactive). Also, the inhibition in assay [7] is -0.64% (inactive); in assay [8] it was 1.33% (inactive); in assay [14], 2.26% (inactive). Moreover, the growth inhibition in assay [9] is -13.3% (inactive); in [10], -11.6% (inactive). Moreover, in assay [11], the viability increase is 0.84% (inactive). Also, in assay [15], the RAM network inhibition was -2.31% (inactive).

In the case of `Cc1c(C(=O)NC2CC2)oc2ccc(S(=O)(=O)N3CCCCCC3)cc12`, the viability in [1] is 81.5%; in assay [3], 81.5% (inactive); in [4] it was 96.8% (inactive); in [5] it was 83% (inactive); in assay [6] (setting [16]) it was 97.1%; in assay [6] (setting [17]), 83%. The viability was 92.9% (inactive) in assay [12] and 90.8% (inactive) in assay [13]. In addition, in assay [2], the Her2 level is 106% (inactive). Besides, the differential viability (reversal) in assay [6] (H69AR cells + 2 uM doxorubicin) was -14.2% (inactive). Also, the figures for the inhibition in assay [7], in [8] and in assay [14] were -0.81% (inactive), 3.44% (inactive) and 0.26% (inactive), respectively. Besides, the growth inhibition was -7.49% (inactive) in assay [9] and 6.7% (inactive) in [10]. In addition, the viability increase in [11] is 3.84% (inactive). In addition, the RAM network inhibition in assay [15] is 4.34% (inactive).

As for `CCOC(=O)CN1CC23C=CC(O2)C(C(=O)Nc2ccc(C(C)=O)cc2)C3C1=O` (configuration not stated), the viability in assay [1] is 87%; in assay [3] it was 87% (inactive); in assay [4], 101% (inactive); in assay [5] it was 96.4% (inactive); in assay [6] (setting [16]) it was 94%; in assay [6] (setting [17]) it was 96.4%. Besides, the viability in assay [12] is 102% (inactive); in assay [13] it was 94.2% (inactive). Besides, the Her2 level in assay [2] was 101% (inactive). Besides, the differential viability (reversal) in assay [6] (H69AR cells + 2 uM doxorubicin) was 2.38% (inactive). In addition, the values for the inhibition in assay [7], in assay [8] and in [14] were -1.07% (inactive), 2.67% (inactive) and 1.26% (inactive), respectively. The growth inhibition in assay [9] is -5.7% (inactive); in assay [10], 2.56% (inactive). The viability increase in assay [11] is -1.78% (inactive). In assay [15], the RAM network inhibition is 1.41% (inactive).

As to `CC1CCCN(C(=O)CN2C(=O)c3ccccc3C2=O)C1` (configuration not stated), the viability in assay [1] was 93.5%; in [3] it was 93.5% (inactive); in assay [4], 93.8% (inactive); in assay [5], 84.8% (inactive); in [6] (setting [16]) it was 91.6%; in [6] (setting [17]), 84.8%. The viability in [12] was 101% (inactive); in assay [13], 98.7% (inactive). In addition, the Her2 level in [2] was 104% (inactive). For the same compound, the differential viability (reversal) in assay [6] (H69AR cells + 2 uM doxorubicin) is -6.78% (inactive). Also, the inhibition is -3.59% (inactive) in assay [7], -6.33% (inactive) in assay [8] and 1.7% (inactive) in assay [14]. The figures for the growth inhibition in assay [9] and in assay [10] were -15.4% (inactive) and -9.79% (inactive), respectively. Also, the viability increase in assay [11] is -0.25% (inactive). Besides, the RAM network inhibition in assay [15] is 0.38% (inactive).

As to `O=C(c1ccco1)N1CCN(C(=O)C2CC(c3ccc(F)cc3)=NO2)CC1` (configuration not stated), the viability in assay [1] was 88%; in assay [3], 88% (inactive); in [4] it was 94.1% (inactive); in assay [5], 88.5% (inactive); in assay [6] (setting [16]), 87.8%; in assay [6] (setting [17]), 88.5%. Also, the values for the viability in assay [12] and in [13] were 106% (inactive) and 105% (inactive), respectively. In addition, in [2], the Her2 level was 112% (inactive). The differential viability (reversal) in assay [6] (H69AR cells + 2 uM doxorubicin) is 0.74% (inactive). Also, the inhibition in assay [7] is -1.15% (inactive); in [8] it was -4.17% (inactive); in assay [14] it was 0.47% (inactive). The growth inhibition in assay [9] was -1.38% (inactive); in [10] it was 22% (inactive). In addition, the viability increase in [11] was -1.41% (inactive). Moreover, in [15], the RAM network inhibition was 5.01% (inactive).

In the case of `CCCCN(C)C(=O)c1cn(C)c2ccc(S(=O)(=O)N(C)C)cc2c1=O`, the viability in [1] is 96%; in assay [3] it was 96% (inactive); in assay [4], 102% (inactive); in assay [5] it was 102% (inactive); in [6] (setting [16]), 95.5%; in assay [6] (setting [17]) it was 102%. Also, the viability is 100% (inactive) in assay [12] and 108% (inactive) in [13]. The Her2 level in assay [2] was 102% (inactive). Also, the differential viability (reversal) in assay [6] (H69AR cells + 2 uM doxorubicin) was 6.23% (inactive). Besides, the inhibition in [7] is 0.13% (inactive); in [8] it was -4.5% (inactive); in [14], 0.805% (inactive). Besides, the growth inhibition is -3.25% (inactive) in assay [9] and 3.02% (inactive) in [10]. For the same compound, in assay [11], the viability increase was 0.32% (inactive). The RAM network inhibition in [15] was 2.99% (inactive).

The record behind these values is PubChem BioAssay.
